High-throughput results (PubChem)
DRD3 antagonist – qHTS of D3 Dopamine Receptor Antagonist: qHTS | D(3) dopamine receptor (Homo sapiens), P35462 | D3R cells, DiscoveRx beta-arrestin luminescence, antagonist mode; active compounds read low | max response, negative = inhibition, % | 2.5% of 360,000 active; in the data active means max response below about -50%; inconclusive means no clear call, values can overlap the other calls
Target sequence (P35462 whole entry, looked up): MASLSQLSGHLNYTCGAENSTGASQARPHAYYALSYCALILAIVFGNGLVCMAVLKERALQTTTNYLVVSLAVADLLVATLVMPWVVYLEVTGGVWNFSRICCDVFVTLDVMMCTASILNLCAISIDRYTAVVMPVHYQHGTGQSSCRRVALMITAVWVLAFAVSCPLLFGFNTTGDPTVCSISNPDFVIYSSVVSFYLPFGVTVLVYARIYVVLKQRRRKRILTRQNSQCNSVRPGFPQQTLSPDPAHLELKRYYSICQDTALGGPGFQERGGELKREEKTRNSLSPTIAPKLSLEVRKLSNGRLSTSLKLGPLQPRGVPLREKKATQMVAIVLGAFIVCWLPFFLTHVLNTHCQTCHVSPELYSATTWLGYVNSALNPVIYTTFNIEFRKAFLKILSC
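Cells expressing the human receptor were seeded at 1500 cells/well, incubated overnight at 37 degrees C in 5% CO2, then exposed to library compounds with dopamine controls for 90 minutes at 37 degrees C before luminescent detection.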
D1 PAM – Potentiators of Human D1 Dopamine Receptor: qHTS; HEK293 TREx D1 cells, calcium flux, dopamine EC20 potentiation; potentiation, % at 10 µM; D(1A) dopamine receptor (Homo sapiens), P21728; 0.036% of 360,000 active; in the data active means potentiation above about 30%
DRD3 agonist – qHTS of D3 Dopamine Receptor Agonist: qHTS | D(3) dopamine receptor (Homo sapiens), P35462 | D3R DiscoveRx beta-arrestin cells, luminescence, 90 min | max activation, % | 0.58% of 410,000 active | AID 652048, 2013; in the data active means max activation above about 30%
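Cells at 1500/well, incubated overnight, then treated with pinned compounds (dopamine as control) for 90 min at 37 degrees C. DiscoveRx reagent added for 30 - 60 minutes at room temperature; luminescence read.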
D1 ag – Allosteric Agonists of the Human D1 Dopamine Receptor: qHTS; D(1A) dopamine receptor (Homo sapiens), P21728; HEK293 T-REx D1 cells, calcium flux, agonist mode; activation, % at 2 µM; 1% of 360,000 active; AID 504660, 2011; in the data active means activation above about 30%
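Agonism was scored from calcium flux recorded over 180 s (1 read/s) after pintool compound addition, following a 10-cycle baseline. Cells were inducible force-coupled HEK293 TREx D1, plated overnight at 30 C and loaded with no-wash calcium dye.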
D1 antag – Antagonist of Human D 1 Dopamine Receptor: qHTS; D(1A) dopamine receptor (Homo sapiens), P21728; activity change, negative = inhibition, % at 10 µM; HEK293 TREx D1 cells, calcium flux, dopamine EC80; active compounds read low; 3.2% of 360,000 active; AID 504652, 2011; in the data active means activity change below about -30%
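Tetracycline-induced HEK293 Trex D1 cells, force-coupled to calcium, dye-loaded; compounds added and read 180 s, then EC80 dopamine added and calcium flux tracked kinetically another 180 s.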
Large screens that a line does not name were inactive. Shown are actives, neighbours in structure and some others; about 6% of the full set was active somewhere.

Oc1ccc(Nc2nc(N3CCCC3)c3ccccc3n2)cc1	DRD3 antagonist -71, D1 antag -40
CC(C)Cc1nc(SCC(=O)NCC2CCCO2)c2c(=O)n(C)c(=O)n(C)c2n1 (centres undefined)	D1 antag -92.1
CCOC(=O)c1c(N2C(=O)Nc3ccccc3N2O)n[nH]c1-c1cccc(Cl)c1	none
CC(C)(C)c1ccccc1OCCCCN1CCCC1	DRD3 antagonist -68
Cn1nnnc1Sc1ncnc2scc(-c3ccccc3F)c12	none (no result: DRD3 antagonist, DRD3 agonist)
N#CCCN(Cc1ccccc1)C(=S)Nc1ccc(F)cc1	none
Cc1ccc(S(=O)(=O)c2nc(S(C)(=O)=O)sc2N2CCCC2)cc1	none
Cc1cccc(OCCn2c(SCC(=O)O)nc3ccccc32)c1	none (no result: DRD3 antagonist)
O=S1(=O)N=C(N/N=C/c2cccs2)c2ccccc21	D1 antag -31
CC(C)CCN1CCC(CN2C(=O)C(=O)NC[C@@H]2CC(C)C)CC1	DRD3 antagonist inconclusive (no result: D1 PAM, D1 ag, D1 antag)
COc1ccccc1/C=c1\sc2nc(-c3ccccc3OC)nn2c1=O	D1 antag -36.0
CCCCCCC(C)n1[nH]c(=O)c2c(C)cc(C)nc21 (centres undefined)	none
COc1ccc(-c2nc(C)c(CCNC(=O)c3ccc(F)c(F)c3)s2)cc1	none (no result: DRD3 antagonist)
O=C1C(=O)N(c2ccccc2)C(c2ccccc2[N+](=O)[O-])/C1=C(\O)c1ccccc1 (centres undefined)	none
CN1CCN(C(c2ccccc2)c2ccccc2)CC1	DRD3 antagonist -80
COc1cc(C(C)=O)ccc1OCCCN1CCC(Cc2ccccc2)CC1	DRD3 antagonist -90
CSc1nncc(/C(C)=N\Nc2ccccc2)n1	D1 antag -37
Cc1cccc(N2CCN(c3nc4ccccc4c(=O)n3-c3ccc(Cl)cc3)CC2)c1C	none (no result: DRD3 antagonist)
Cc1ccccc1OCCCCN1CCCCC1	none
O=C(c1cccs1)c1cn(CCOc2ccccc2Cl)c2ccccc12	none (no result: DRD3 antagonist)
Cc1coc2cc3oc(=O)c4c(c3cc12)CCCC4	D1 antag -45.3
O=C(CC1Oc2ccccc2NC1=O)NC1CC1 (centres undefined)	none (no result: DRD3 antagonist, DRD3 agonist)
O=C1C(Cl)=C(N2CCOCC2)C(=O)N1c1ccc(Br)cc1	DRD3 antagonist -69.2
O=C(CSCc1cnn(-c2ccccc2)c1-n1cccc1)NCc1cccnc1	none
Cn1cc(CN2CCN(c3ncccn3)CC2)c(-c2cccc(Cl)c2)n1	none
COc1ccc2ccccc2c1/C=N/NC(=O)c1ccc([N+](=O)[O-])cc1	DRD3 antagonist -97
CCn1cc(C(=O)OCC(=O)c2cc(C)n(-c3ccc(OC(F)F)cc3)c2C)c(=O)c2ccc(C)nc21	D1 antag -32
COc1ccc(Cn2c(SCc3cc(C)ccc3C)nc3cc(OC)c(OC)cc3c2=N)cc1	DRD3 agonist 44
Cc1nc2c(OCc3ccc(C(F)(F)F)cc3)cccn2c1N(C)CC1CC1	DRD3 antagonist -98.6 (no result: D1 PAM, D1 ag, D1 antag)
CCOC(=O)c1ccc(-c2ccc(/C=C(\C#N)c3nc4ccc(C)cc4[nH]3)o2)cc1	D1 ag 270 (no result: DRD3 antagonist)
Cc1ccc2c(c1)C(c1ccccc1)N(C(=O)COc1ccc(Cl)cc1Cl)CC(=O)N2 (centres undefined)	none (no result: DRD3 antagonist)
CCOC(=O)c1[nH]c(C)c(C(=O)NC)c1C	none
Cc1nn(-c2ccccc2)c2[nH]c(=O)c(CNCCN3CCOCC3)cc12	DRD3 antagonist -66
CCC(C)NC(=O)CSc1nc2cc3c(cc2c(=O)n1Cc1ccc(C(=O)NCCc2ccc(OC)c(OC)c2)cc1)OCO3 (centres undefined)	none (no result: DRD3 antagonist, DRD3 agonist)
CC(C)CN1C2CCCC1CC(NC(=O)c1ccc([N+](=O)[O-])cc1)C2 (centres undefined)	D1 antag -48
O=c1c(-c2cc(-c3ccc(F)cc3)nc3c2COc2ccc(Cl)cc2-3)coc2ccc(F)cc12	none (no result: DRD3 antagonist)
